Data reported in PubChem BioAssay (NCI).
This is part of a sample that, as a whole, favours compounds with a hit. Of some 83,000 tested, about 20% had one in any assay.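 The test compound was applied at a single concentration to cells in 96-well plates for 48 hours, and percent growth was recorded.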 Activity calls are given as the source filed them. Rule for the calls: active = growth percent below 10; inactive = the rest.

Legend:
Test in all cases: NCI-60 one-dose screen, 48 h (100 = growth as untreated, 0 = no growth, -100 = all killed)
NCI-H522 lung = details: 10 µM unless noted
COLO 205 colon = details: 10 µM
SF-295 CNS = details: 10 µM unless noted
SNB-19 CNS = details: 10 µM unless noted
LOX IMVI melanoma = details: 10 µM unless noted
SK-MEL-28 melanoma = details: 10 µM unless noted
EKVX NSCLC = details: 10 µM unless noted
TK-10 renal = details: 10 µM unless noted
CAKI-1 renal = details: 10 µM unless noted
CCRF-CEM leukemia = details: 10 µM unless noted
RPMI-8226 leukemia = details: 10 µM unless noted
OVCAR-4 ovarian = details: 10 µM unless noted
HCC-2998 colon = details: 10 µM unless noted
MALME-3M melanoma = details: 10 µM unless noted
SN12C renal = details: 10 µM unless noted
BT-549 breast = details: 10 µM
SR leukemia = details: 10 µM
IGROV1 ovarian = details: 10 µM

SMILES	growth (NCI-H522 lung)	growth (COLO 205 colon)	growth (SF-295 CNS)	growth (SNB-19 CNS)	growth (LOX IMVI melanoma)	growth (SK-MEL-28 melanoma)	growth (EKVX NSCLC)	growth (TK-10 renal)	growth (CAKI-1 renal)	growth (CCRF-CEM leukemia)	growth (RPMI-8226 leukemia)	growth (OVCAR-4 ovarian)	growth (HCC-2998 colon)	growth (MALME-3M melanoma)	growth (SN12C renal)	growth (BT-549 breast)	growth (SR leukemia)	growth (IGROV1 ovarian)
CC(/C=N/N=C(N)N)=N/N=C(N)N	117% (inactive)	81.7% (inactive)	93.6% (inactive)	87.3% (inactive)	88.9% (inactive)	96.4% (inactive)	92.9% (inactive)	74.2% (inactive)	83% (inactive)	90.1% (inactive)	95.7% (inactive)	91.9% (inactive)	-14.8% (active)	–	–	–	–	–
CC1COC(=O)C1 (centres undefined)	99.4% (inactive)	102% (inactive)	99.8% (inactive)	105% (inactive)	100% (inactive)	103% (inactive)	–	100% (inactive)	96.1% (inactive)	–	110% (inactive)	–	98.6% (inactive)	98.2% (inactive)	98.4% (inactive)	102% (inactive)	–	–
CC[C@H](C)[C@H](NC(=O)Nc1ccccc1)C(=O)N(C)[C@H](C[C@@H](OC(C)=O)c1nc(C(=O)N[C@@H](Cc2ccccc2)C[C@H](C)C(=O)OC)cs1)C(C)C	-44.6% (active)	-51.8% (active)	4.42% (active)	–	–	52.1% (inactive)	33.2% (inactive)	–	–	9.52% (active)	8.45% (active)	–	18.7% (inactive)	41.4% (inactive)	46.6% (inactive)	2.56% (active)	11.2% (inactive)	22.2% (inactive)
[Br][Pb]([c]1ccccc1)([c]1ccccc1)[c]1ccccc1	-92.3% (active)	-98.7% (active)	–	-93% (active)	-100% (active)	-100% (active)	-91.1% (active)	-100% (active)	-100% (active)	-21.5% (active)	-29.8% (active)	-100% (active)	-94.6% (active)	–	-83.7% (active)	–	-37.8% (active)	-50.9% (active)
